Source: PubChem BioAssay (National Center for Advancing Translational Sciences (NCATS))
This is a sample that favours compounds with a hit; in the whole collection about 3% have one here.
ERK AVP inh – qHTS Assay for Inhibitors of the ERK Signaling Pathway using a Homogeneous Screening Assay. HEK293-V1b, vasopressin-stimulated pERK AlphaScreen. actives 0.99% (n = 72,000). Potency, µM (series often up to 57.5 µM), without a hit: at the highest dose activity, negative = inhibition, actives largely listed as inhibitors; note: potency is the fitted concentration of half-maximal effect; % is set by controls: 0 for no effect and ±100 for the full control effect; nearly all actives have a fitted effect of over 55% in size
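V1b-HEK293 cells; cpd 30 min 37C; 25 nM vasopressin 5 min; lyse 10 min; AlphaScreen beads 5 hr RT. Normalized to DMSO basal and 25 nM vasopressin; AC50 by Hill fit.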
Hsp90 Hop PPI – qHTS Assay for Disrupters of an Hsp90 Co-Chaperone Interaction. Hsp90 C-terminal peptide / TPR2A (Hop) interaction, human. AlphaScreen TPR2A-His6 binding biotin-Hsp90 C-terminal peptide. Potency, µM (titrated, usually from 57 µM), inactives show at the top dose activity change, negative = inhibition. actives 0.44% (n = 71,000); active = well fitted curve in either direction with a large enough effect; inconclusive = small, poorly fitted or top-dose-only effect, or another doubt; note: potency is the fitted concentration of half-maximal effect; % is set by controls: 0 for no effect and ±100 for the full control effect
Epigenetic mod – qHTS Assay for Epigenetic Modulators. actives 0.09% (n = 68,000). mouse C127i GFP locus derepression, cytometry, 30 h. Potency, µM (series often up to 46.1 µM), without a hit: at the highest dose GFP derepression (activation); note: % of control where 0% means no effect
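Derepression screen: silenced CMV-GFP reporter in murine C127i cells, 30 h compound incubation at 37 C, washed cells imaged by laser-scanning cytometer to enumerate GFP-expressing objects of 20 to 120 um.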
HBB splice mod – qHTS Assay for Modulators of Hemoglobin Beta Chain Splicing. HBB splicing reporter cell assay, activation; EGFP reporter with mutant IVS2-654 intron; response scale: normalised to 500 nM splice-correcting PNA. actives 0.06% (n = 65,000). Potency, µM (highest dose often 46.1 µM), for inactives: at the top dose activation, usual class: activators; note: potency is the fitted concentration of half-maximal effect; 0% is about no effect
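Compounds were applied for 2 days to HeLa EGFP-654 cells, 500/well in Optimem with 2% FCS. The reporter's EGFP is disrupted by mis-splicing of beta-globin intron IVS2-654. Readout: summed well GFP fluorescence from 488 nm laser scanning; reference was 500 nM antisense […] 654 PNA.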
Ub-GFP proteasome – Ubiquitin-GFP Assay; Ubiquitin-GFP reporter cells, proteasome inhibition, GFP fluorescence; response scale: untreated = 0%, 10 µM MG-132 = 100%; Potency, µM (series often up to 45.9 µM), for the others: at the highest dose activation (GFP accumulation), usual class: activators; 67,000 tested, under 10 active; AID 526, 2006; active = well fitted activation curve with a large enough effect, not every such curve was filed as active; inconclusive = small, poorly fitted or top-dose-only effect, or another doubt; inactive = no such curve, though single readings can be large or run the other way; note: potency is the fitted concentration of half-maximal effect
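U2OS cells expressing ubiquitin(G76V)-GFP, seeded overnight in 0.5% FBS medium, then treated 4 hr at 37 C across 46 uM to 2.9 nM. GFP-positive cells counted by laser cytometry (488 ex/515 em); %activity scaled between basal and 10 uM MG-132.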
Tau filament bind – qHTS Assay for Tau Filament Binding; Microtubule-associated protein tau (Homo sapiens), P10636; recombinant tau filaments, thioflavin S fluorescence, 15 h; filaments grown with octadecylsulfate alongside compound; Potency, µM (series often up to 57.1 µM), without a hit: at the highest dose activity change, negative = inhibition; actives 2% (n = 71,000); AID 596, 2007;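 note: potency is the fitted concentration of half-maximal effect; % is set by controls: 0 for no effect and ±100 for the full control effect; actives lower thioflavin S fluorescence by blocking filaments or displacing dye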
Target sequence (P10636 whole entry, looked up): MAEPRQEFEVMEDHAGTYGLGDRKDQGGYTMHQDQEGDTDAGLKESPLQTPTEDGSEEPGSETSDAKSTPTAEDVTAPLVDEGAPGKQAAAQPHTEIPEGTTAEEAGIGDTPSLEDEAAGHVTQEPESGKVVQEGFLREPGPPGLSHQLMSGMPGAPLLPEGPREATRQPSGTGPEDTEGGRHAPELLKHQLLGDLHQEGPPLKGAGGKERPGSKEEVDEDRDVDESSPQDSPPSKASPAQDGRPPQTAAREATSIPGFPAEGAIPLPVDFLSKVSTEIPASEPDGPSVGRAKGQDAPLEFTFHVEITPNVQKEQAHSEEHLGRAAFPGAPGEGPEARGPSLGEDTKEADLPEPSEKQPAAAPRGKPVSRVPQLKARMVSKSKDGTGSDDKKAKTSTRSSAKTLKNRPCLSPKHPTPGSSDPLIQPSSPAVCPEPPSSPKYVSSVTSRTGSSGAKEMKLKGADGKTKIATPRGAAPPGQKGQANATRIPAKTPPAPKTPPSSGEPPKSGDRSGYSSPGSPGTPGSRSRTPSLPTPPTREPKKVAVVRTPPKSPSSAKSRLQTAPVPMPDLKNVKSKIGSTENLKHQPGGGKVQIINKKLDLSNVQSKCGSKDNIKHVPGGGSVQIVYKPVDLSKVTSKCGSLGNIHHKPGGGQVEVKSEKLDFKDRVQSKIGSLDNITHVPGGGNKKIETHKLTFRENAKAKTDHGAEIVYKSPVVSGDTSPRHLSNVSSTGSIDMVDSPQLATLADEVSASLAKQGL
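Quantitative HTS: thioflavine S signal from ODS-induced tau filaments, excited at 450 nm, emission 510 nm. Conditions: 1 uM tau, 30 uM ODS, 15 h at 37 C, pH 7.4.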
Starred values were filed as active, the others as inactive; ? = inconclusive; nt = no result shown; [ ] = remark or other dose. Unless noted, calls come from the whole dose curve; as a rule, active = well fitted curve in the direction sought with a large enough effect; inconclusive = small, poorly fitted or top-dose-only effect, or another doubt; inactive = no such curve, though single readings can be large; an effect the other way counts as inactive or inconclusive.

SMILES	ERK AVP inh	Hsp90 Hop PPI	Epigenetic mod	HBB splice mod	Ub-GFP proteasome	Tau filament bind
CCCc1cc2c(c(=O)o1)C(O)C1OC1C2=O (stereo unspecified)	23%[11.5 µM]	nt	nt	2%[9.22 µM]	nt	nt
CN1CCN(c2ncc3nc(-c4cn(C)c5ccccc45)c(=O)n(-c4ccccc4)c3n2)CC1	15%	9%	-3%[9.22 µM]	?	15%	317%
O=C(O)[C@@H]1[C@@H](C(=O)NCc2ccncc2)[C@@H]2C=C[C@@H]1O2	-6%[11.5 µM]	-2%[11 µM]	3%[9.22 µM]	-2%[9.22 µM]	0%[9.17 µM]	5%[11.4 µM]
CC1(C)Cc2c(C#N)c(N3CCOCC3)nc(-c3ccccc3)c2CO1	nt	nt	-4%[20.6 µM]	nt	nt	nt
N#Cc1c(C(F)(F)F)cc(-c2ccco2)nc1SCc1ccccn1	2%	9%	?	16µM*	-4%	52%
O=[N+]([O-])c1cccc(/C=N\Nc2ccc3ccccc3n2)c1O	-25%[11.5 µM]	?	1%[9.22 µM]	0%[9.22 µM]	-3%[9.17 µM]	3.2µM*
CCOC(=O)N1CCN(c2c(F)cc3[nH]c(=S)[nH]c3c2Br)CC1	14%	0%	9%	-2%	-1%	16µM*
CC(CO)(CO)N=Cc1cc(I)cc(I)c1O	10%[11.5 µM]	-5%[11 µM]	14%[9.22 µM]	0%[9.22 µM]	8%[9.17 µM]	?
CN(C)S(=O)(=O)c1ccc(NS(=O)(=O)/C=C/c2ccccc2)cc1	-18%	2%	-1%	0%[57.5 µM]	-4%	-4%
O=C(CN1C(=O)c2ccccc2C1=O)N1CCN(c2ccccn2)CC1	-7%	-1%	4%	0%	1%	2%
c1cn(-c2ccnc(-c3ccc4c(c3)OCO4)n2)cn1	20µM*	-1%	5%[9.22 µM]	0%	5%	9%
CC(C)(C)c1csc(NC(=O)c2ccc(Cl)s2)n1	-15%	18%	-2%	0%	-6%	-21%
O=c1c2c3nc4ccccc4nc3n(-c3cccc(F)c3)c2ncn1Cc1ccc2c(c1)OCO2	-14%	-3%	2%	-2%[57.5 µM]	-3%	3.2µM*
C=C1CCC2C(CC2(C)C)C(=C)CC/C1=N/O (stereo unspecified)	28%	nt	nt	nt	nt	nt
Cc1cc(Cl)cc2c1NC(=O)[C@]21[C@@H]2C(=O)N(Cc3ccccc3)C(=O)[C@@H]2[C@@H]2CCCN21	?	-17%	3%	-1%	-13%	25µM*
c1cncc(-c2nc(N3CCCCCC3)c3ccccc3n2)c1	20µM*	8%	0%	2%[0.369 µM]	nt	141%
COc1ccc(N2CCN(c3nc(NCCc4ccc(OC)c(OC)c4)nc(OC)n3)CC2)cc1	16µM*	-25%	0%	0%	-2%	-8%
O=C(NCc1ccccc1)c1ccc(-c2ccccc2F)o1	16µM*	0%	2%	3%	-4%	-6%
COc1ccc(OC)c(Nc2cc(C(=O)NCCCN3CCOCC3)c3ccccc3n2)c1	-8%	-13%	-1%	-2%	0%	10µM*
Cc1cc(=O)cc(C)n1-c1ccccc1N1CCOCC1	?	-14%	6%	-2%	-2%	7.9µM*
CN(C)c1nc(N)nc(CSc2nc3cc(Cl)ccc3o2)n1	-18%	-3%	-4%	2%	-1%	122%
CSC1=C(C#N)C(c2cccc(Br)c2)CC(=O)N1 (stereo unspecified)	20µM*	0%	1%	-5%	-3%	-2%
CCOC(=O)C1CCN(CC(=O)Nc2c(C(=O)OC)[nH]c3ccc(Cl)cc23)CC1	25µM*	-1%	0%	6%[1.84 µM]	0%	-7%
O=C1c2ccccc2C(=O)N1CCCSc1nc2ccccc2o1	?	?	-3%	2%[0.0738 µM]	10%[9.17 µM]	4µM*
COc1ccc(C(C(O)C(=O)c2c[nH]c3ccccc23)N2CCN(c3ccc(OC)cc3)CC2)cc1 (stereo unspecified)	7%	-25%	18%	1%	3%	13µM*
SMILES	ERK AVP inh	Hsp90 Hop PPI	Epigenetic mod	HBB splice mod	Ub-GFP proteasome	Tau filament bind
CCOC(=O)c1cnn2c(C)cc(-c3ccccc3)nc12	-4%	-1%	-1%	-1%	0%	-2%
O=c1c2c3c(sc2ncn1/N=C/c1ccco1)CCCC3	-18%	-5%	0%	1%[9.22 µM]	10%	22%
COc1ccc(-c2cc(=O)c3ccccc3s2)cc1	13µM*	7%	-2%	-4%	-2%	25µM*
C[C@@H](COc1ccc(/C=C\c2ccccc2)cc1)[N+](C)(C)C	30%	-11%	-1%	2%	0%	59%
Clc1ccc(OCc2nc(-c3ccccn3)n[nH]2)cc1	-5%	16µM*	?	1%	1%	13%
CCN(CC)[C@@H](C)C(=O)N1c2ccccc2Sc2ccccc21	nt	-3%	0%	2%	-9%	-7%
CCOc1ccc(-c2cc(C(=O)N3CCN(c4ccccn4)CC3)c3ccccc3n2)cc1	?	-4%	0%	0%	7%	23%
Cc1c(-c2nc(N)nc(C3CC3)c2C)nc(N)nc1C1CC1	-12%[11.5 µM]	-1%[11 µM]	3%[9.22 µM]	1%[9.22 µM]	2%[9.17 µM]	-9%[11.4 µM]
COC(=O)/C=c1/sc2nc3ccccc3n2c1=O	?	2%	0%	1%	11%	5%
COc1ccc2c(=O)c3c(=O)n(Cc4ccco4)c(-c4ccc(C)cc4)nc3oc2c1	-17%	-4%	-2%	1%	6%	10µM*
C=CC(C)(C)c1[nH]c2ccccc2c1C1=C(O)C(=O)C(c2c[nH]c3c(CC=C(C)C)cccc23)=C(O)C1=O	?	?	0%	nt	-4%	32µM*
